# From ChEMBL document CHEMBL2218924, “A broad activity screen in support of a chemogenomic map for kinase signalling research and drug discovery” (Biochem J, 2013)
# What was measured:
# [1] = biological target: T1, Serine/threonine-protein kinase 3 (Homo sapiens) (UniProt Q13188); settings: at 1 µM
# T1 sequence (whole entry): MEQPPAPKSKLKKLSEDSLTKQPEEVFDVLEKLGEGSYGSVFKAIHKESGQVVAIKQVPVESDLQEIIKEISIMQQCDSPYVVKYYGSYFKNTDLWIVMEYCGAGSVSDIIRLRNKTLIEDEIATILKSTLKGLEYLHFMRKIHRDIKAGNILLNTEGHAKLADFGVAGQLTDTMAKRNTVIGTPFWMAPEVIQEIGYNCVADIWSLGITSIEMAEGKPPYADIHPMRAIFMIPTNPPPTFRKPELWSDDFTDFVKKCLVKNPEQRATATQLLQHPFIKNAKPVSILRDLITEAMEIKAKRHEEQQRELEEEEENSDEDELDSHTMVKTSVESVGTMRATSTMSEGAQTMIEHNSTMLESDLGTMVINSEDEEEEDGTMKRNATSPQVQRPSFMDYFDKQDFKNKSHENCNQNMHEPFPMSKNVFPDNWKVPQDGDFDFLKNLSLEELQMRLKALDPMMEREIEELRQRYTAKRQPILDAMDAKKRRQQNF
# [2] = biological target: T1, Serine/threonine-protein kinase 3 (Homo sapiens); settings: at 10 µM
# [3] = biological target: Serine/threonine-protein kinase 24 (Homo sapiens) (UniProt Q9Y6E0); settings: at 1 µM
# Serine/threonine-protein kinase 24 (Homo sapiens), sequence (Q9Y6E0 whole entry, looked up): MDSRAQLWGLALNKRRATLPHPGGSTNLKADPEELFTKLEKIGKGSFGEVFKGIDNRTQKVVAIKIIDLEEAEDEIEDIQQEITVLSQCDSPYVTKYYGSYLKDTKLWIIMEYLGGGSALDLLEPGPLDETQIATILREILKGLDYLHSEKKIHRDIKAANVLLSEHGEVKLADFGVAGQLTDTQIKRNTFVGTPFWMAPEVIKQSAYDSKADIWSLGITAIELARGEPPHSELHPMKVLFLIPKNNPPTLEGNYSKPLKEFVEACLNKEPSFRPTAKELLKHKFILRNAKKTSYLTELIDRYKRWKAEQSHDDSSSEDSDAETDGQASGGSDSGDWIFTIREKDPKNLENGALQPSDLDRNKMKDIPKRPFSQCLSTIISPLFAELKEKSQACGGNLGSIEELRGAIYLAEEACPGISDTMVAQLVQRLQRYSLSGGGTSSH
# [4] = biological target: Serine/threonine-protein kinase 24 (Homo sapiens) (UniProt Q9Y6E0); settings: at 10 µM
# [5] = biological target: T2, Tyrosine-protein kinase Mer (Homo sapiens) (UniProt Q12866); settings: at 1 µM
# T2 sequence (whole entry): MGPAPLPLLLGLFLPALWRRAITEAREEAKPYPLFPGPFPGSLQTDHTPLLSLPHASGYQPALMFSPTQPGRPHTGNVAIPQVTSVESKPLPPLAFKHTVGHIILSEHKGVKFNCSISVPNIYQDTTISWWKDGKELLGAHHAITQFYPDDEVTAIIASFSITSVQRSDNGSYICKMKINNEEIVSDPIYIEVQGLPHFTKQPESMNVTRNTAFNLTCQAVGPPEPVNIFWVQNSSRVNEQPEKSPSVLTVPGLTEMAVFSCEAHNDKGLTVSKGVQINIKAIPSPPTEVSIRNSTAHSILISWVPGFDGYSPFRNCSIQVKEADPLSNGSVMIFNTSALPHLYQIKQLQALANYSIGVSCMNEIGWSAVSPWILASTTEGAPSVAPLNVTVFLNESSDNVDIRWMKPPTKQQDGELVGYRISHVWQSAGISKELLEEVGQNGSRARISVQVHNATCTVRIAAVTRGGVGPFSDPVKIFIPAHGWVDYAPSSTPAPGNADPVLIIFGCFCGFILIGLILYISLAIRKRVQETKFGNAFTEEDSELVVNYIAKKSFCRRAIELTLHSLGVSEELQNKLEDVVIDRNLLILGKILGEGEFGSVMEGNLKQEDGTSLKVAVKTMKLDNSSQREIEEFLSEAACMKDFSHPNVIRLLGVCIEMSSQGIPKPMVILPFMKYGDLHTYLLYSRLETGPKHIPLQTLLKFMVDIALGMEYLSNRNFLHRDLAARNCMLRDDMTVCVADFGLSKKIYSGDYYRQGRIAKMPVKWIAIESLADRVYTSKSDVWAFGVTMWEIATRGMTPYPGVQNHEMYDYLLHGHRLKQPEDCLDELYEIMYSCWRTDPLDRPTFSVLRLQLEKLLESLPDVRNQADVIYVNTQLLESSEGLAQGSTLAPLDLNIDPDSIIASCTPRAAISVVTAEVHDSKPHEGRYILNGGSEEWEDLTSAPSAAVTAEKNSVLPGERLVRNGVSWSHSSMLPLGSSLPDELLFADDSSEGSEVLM
# [6] = biological target: T2, Tyrosine-protein kinase Mer (Homo sapiens); settings: at 10 µM
# [7] = biological target: Hepatocyte growth factor receptor (Homo sapiens) (UniProt P08581); settings: at 1 µM
# Hepatocyte growth factor receptor (Homo sapiens), sequence (P08581 whole entry): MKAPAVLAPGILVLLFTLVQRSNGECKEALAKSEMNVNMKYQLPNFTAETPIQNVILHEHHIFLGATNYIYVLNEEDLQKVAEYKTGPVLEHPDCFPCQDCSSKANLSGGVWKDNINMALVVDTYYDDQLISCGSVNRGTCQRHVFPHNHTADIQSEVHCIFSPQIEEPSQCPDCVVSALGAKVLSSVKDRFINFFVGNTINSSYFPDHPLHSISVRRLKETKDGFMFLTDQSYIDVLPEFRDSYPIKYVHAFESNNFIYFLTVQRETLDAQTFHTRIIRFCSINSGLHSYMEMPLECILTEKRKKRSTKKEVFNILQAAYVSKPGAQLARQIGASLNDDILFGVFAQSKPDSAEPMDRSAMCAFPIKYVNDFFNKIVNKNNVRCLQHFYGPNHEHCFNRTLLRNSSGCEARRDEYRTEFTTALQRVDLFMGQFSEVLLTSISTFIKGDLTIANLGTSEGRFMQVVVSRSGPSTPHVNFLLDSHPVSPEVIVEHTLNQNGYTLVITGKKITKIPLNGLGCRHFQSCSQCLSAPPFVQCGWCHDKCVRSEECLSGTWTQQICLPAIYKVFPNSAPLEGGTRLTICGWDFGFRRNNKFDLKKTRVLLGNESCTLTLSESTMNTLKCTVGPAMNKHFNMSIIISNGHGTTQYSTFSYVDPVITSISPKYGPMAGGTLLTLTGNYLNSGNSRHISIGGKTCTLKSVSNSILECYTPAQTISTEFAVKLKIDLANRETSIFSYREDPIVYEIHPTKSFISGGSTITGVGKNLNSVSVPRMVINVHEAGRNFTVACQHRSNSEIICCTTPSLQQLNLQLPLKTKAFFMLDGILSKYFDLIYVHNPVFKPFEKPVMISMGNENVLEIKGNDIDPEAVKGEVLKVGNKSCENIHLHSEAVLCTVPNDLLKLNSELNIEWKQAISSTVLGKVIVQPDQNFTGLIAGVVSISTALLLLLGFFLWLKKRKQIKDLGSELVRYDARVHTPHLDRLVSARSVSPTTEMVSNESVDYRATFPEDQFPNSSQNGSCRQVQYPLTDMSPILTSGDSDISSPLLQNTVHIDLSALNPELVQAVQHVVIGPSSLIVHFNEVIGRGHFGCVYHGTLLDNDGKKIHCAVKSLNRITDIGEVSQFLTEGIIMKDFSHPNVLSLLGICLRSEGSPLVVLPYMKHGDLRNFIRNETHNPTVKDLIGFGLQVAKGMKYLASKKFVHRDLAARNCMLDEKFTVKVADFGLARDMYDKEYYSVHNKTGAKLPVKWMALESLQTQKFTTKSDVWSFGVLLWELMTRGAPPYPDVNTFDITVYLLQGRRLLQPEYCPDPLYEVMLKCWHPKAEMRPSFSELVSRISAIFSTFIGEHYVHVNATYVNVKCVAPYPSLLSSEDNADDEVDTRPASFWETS
# [8] = biological target: Hepatocyte growth factor receptor (Homo sapiens) (UniProt P08581); settings: at 10 µM
# [9] = biological target: MAP kinase-interacting serine/threonine-protein kinase 2 (Homo sapiens) (UniProt Q9HBH9); settings: at 1 µM
# MAP kinase-interacting serine/threonine-protein kinase 2 (Homo sapiens), sequence (Q9HBH9 whole entry, looked up): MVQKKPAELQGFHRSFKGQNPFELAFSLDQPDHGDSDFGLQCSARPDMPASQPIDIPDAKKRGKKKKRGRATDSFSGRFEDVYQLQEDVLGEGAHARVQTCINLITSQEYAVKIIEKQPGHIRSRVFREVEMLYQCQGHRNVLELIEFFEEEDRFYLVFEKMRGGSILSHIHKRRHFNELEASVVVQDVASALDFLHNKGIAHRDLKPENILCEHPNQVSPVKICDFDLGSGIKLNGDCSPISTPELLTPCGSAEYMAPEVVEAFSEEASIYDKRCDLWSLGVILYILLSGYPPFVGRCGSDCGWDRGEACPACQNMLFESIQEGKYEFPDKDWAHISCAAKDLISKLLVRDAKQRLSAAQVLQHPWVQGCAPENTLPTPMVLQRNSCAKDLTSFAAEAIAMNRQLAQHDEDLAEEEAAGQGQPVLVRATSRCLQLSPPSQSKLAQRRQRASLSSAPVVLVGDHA
# [10] = biological target: MAP kinase-interacting serine/threonine-protein kinase 2 (Homo sapiens) (UniProt Q9HBH9); settings: at 10 µM
# [11] = biological target: T3, Muscle, skeletal receptor tyrosine-protein kinase (Homo sapiens) (UniProt O15146); settings: at 1 µM
# T3 sequence (whole entry): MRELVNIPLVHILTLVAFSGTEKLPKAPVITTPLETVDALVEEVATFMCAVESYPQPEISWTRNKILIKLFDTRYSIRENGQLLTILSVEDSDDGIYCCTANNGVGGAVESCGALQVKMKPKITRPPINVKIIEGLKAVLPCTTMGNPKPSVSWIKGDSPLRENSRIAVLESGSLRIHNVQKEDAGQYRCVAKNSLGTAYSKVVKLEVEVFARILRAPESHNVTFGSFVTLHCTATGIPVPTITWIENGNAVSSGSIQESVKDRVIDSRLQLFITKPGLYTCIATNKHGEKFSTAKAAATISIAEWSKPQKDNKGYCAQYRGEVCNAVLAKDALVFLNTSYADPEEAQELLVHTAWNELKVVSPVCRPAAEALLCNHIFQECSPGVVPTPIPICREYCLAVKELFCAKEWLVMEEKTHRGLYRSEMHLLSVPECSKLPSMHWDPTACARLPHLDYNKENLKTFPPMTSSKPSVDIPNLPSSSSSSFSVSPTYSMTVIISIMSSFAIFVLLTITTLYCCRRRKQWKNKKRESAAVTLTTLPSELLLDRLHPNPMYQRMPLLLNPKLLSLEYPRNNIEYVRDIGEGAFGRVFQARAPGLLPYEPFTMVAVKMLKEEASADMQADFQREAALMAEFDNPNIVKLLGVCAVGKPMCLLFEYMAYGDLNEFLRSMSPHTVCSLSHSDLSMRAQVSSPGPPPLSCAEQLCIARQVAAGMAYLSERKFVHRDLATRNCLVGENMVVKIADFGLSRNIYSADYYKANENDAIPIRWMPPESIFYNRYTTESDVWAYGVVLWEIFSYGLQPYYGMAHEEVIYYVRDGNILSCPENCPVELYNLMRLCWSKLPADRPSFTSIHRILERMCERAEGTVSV
# [12] = biological target: T3, Muscle, skeletal receptor tyrosine-protein kinase (Homo sapiens); settings: at 10 µM
# [13] = biological target: T4, Serine/threonine-protein kinase Nek11 (Homo sapiens) (UniProt Q8NG66); settings: at 1 µM
# T4 sequence (whole entry): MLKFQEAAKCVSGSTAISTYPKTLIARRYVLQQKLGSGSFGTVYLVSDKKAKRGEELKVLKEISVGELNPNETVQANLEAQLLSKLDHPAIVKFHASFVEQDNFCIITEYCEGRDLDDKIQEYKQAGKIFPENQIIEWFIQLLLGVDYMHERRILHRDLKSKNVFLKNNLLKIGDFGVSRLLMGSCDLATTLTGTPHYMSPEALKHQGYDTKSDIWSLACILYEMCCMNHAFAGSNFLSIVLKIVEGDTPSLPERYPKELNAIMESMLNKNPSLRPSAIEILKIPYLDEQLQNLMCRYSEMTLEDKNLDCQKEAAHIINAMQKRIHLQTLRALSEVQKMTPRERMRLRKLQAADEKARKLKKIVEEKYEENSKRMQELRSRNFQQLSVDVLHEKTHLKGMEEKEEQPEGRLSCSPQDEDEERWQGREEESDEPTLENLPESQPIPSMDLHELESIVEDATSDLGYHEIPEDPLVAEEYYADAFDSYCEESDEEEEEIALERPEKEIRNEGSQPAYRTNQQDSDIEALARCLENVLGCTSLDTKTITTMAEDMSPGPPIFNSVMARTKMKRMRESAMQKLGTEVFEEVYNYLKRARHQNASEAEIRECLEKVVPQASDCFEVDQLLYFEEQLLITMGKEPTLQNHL
# [14] = biological target: T4, Serine/threonine-protein kinase Nek11 (Homo sapiens); settings: at 10 µM
# [15] = biological target: T5, Serine/threonine-protein kinase Nek2 (Homo sapiens) (UniProt P51955); settings: at 1 µM
# T5 sequence (whole entry): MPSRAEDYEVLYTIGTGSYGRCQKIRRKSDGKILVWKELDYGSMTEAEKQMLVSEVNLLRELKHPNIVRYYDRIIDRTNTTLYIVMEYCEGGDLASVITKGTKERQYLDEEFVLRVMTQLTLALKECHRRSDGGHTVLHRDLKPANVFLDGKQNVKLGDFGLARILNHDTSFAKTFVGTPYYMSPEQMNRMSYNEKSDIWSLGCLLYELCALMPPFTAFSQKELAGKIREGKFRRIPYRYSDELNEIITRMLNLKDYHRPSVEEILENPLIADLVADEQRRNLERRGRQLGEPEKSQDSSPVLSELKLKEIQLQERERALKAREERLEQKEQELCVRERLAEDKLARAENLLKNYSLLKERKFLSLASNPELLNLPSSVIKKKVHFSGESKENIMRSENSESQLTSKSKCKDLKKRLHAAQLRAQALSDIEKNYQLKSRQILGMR
# [16] = biological target: T5, Serine/threonine-protein kinase Nek2 (Homo sapiens); settings: at 10 µM
# [17] = biological target: T6, Serine/threonine-protein kinase Nek3 (Homo sapiens) (UniProt P51956); settings: at 1 µM
# T6 sequence (whole entry): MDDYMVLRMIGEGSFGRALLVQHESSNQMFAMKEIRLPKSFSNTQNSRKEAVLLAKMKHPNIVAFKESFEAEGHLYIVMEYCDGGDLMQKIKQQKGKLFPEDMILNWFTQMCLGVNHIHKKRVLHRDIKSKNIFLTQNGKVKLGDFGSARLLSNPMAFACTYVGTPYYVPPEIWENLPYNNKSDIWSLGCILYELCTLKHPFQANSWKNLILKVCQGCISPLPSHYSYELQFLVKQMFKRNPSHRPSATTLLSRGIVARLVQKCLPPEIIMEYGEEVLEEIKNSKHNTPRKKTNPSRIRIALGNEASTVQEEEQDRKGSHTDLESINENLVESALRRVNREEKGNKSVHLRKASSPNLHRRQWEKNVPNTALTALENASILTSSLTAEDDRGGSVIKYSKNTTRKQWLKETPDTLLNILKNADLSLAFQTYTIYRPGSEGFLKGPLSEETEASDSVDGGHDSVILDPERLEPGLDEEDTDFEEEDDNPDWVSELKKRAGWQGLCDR
# [18] = biological target: T6, Serine/threonine-protein kinase Nek3 (Homo sapiens); settings: at 10 µM
# [19] = biological target: Serine/threonine-protein kinase tousled-like 2 (Homo sapiens) (UniProt Q86UE8); settings: at 1 µM
# Serine/threonine-protein kinase tousled-like 2 (Homo sapiens), sequence (Q86UE8 whole entry, looked up): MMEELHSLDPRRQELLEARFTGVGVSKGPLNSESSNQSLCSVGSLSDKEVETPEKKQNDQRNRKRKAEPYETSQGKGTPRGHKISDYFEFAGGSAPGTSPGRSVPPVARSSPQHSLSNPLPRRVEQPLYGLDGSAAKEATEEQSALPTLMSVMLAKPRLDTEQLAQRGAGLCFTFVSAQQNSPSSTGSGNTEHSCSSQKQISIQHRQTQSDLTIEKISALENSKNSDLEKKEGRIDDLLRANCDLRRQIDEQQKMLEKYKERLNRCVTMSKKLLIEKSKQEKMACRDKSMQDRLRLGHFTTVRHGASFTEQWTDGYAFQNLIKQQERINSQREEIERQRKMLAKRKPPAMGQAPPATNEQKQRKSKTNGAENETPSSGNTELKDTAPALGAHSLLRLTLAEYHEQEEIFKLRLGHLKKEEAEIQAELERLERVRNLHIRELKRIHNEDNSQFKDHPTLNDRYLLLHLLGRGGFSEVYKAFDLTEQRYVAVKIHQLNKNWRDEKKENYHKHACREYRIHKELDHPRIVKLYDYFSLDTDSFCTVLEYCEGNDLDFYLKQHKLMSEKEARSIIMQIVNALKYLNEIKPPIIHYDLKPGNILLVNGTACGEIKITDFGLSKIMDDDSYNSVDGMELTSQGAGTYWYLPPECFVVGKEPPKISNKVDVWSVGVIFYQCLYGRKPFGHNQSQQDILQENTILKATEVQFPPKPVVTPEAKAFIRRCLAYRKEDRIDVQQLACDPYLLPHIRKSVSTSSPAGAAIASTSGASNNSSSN
# [20] = biological target: Serine/threonine-protein kinase tousled-like 2 (Homo sapiens) (UniProt Q86UE8); settings: at 10 µM
SMILES,residual activity [1] [%],residual activity [2] [%],residual activity [3] [%],residual activity [4] [%],residual activity [5] [%],residual activity [6] [%],residual activity [7] [%],residual activity [8] [%],residual activity [9] [%],residual activity [10] [%],residual activity [11] [%],residual activity [12] [%],residual activity [13] [%],residual activity [14] [%],residual activity [15] [%],residual activity [16] [%],residual activity [17] [%],residual activity [18] [%],residual activity [19] [%],residual activity [20] [%]
Cc1ccc(NC2=CC(=O)c3sc(C)nc3C2=O)cc1,109,100,78,83,98,110,91,118,98,110,90,85,66,75,91,89,81,101,87,84
Cc1nc2cc3nc(-c4cccs4)cnc3cc2n1C,107,87,90,96,103,41,128,91,84,37,102,55,93,102,87,103,114,104,107,83
c1ccc(-c2n[nH]c3c2oc2ccccc23)cc1,–,–,66,67,95,70,87,70,80,24,14,0,–,–,91,99,–,–,98,86
COc1ccc(S(=O)(=O)N(CCO)c2ccccc2CN(C)C/C=C/c2ccc(Cl)cc2)cc1,99,78,78,69,93,83,113,120,106,96,79,79,95,109,105,102,80,92,92,85
O=C1Nc2ccccc2/C1=C1/Nc2ccccc2/C1=N\OCCC(O)CO (stereo unspecified),4,1,27,3,1,-1,45,37,66,44,20,3,41,35,–,–,71,–,38,6
CC(C)n1cnc2/c(=N/c3cccc(Cl)c3)nc(NCCO)[nH]c21,71,36,62,29,54,10,87,47,95,77,75,35,43,58,85,64,76,68,82,68
